Assay outcomes: PubChem, National Center for Advancing Translational Sciences (NCATS)
GLP-1R inv ag: inverse agonists of human GLP-1 receptor. P43220. AID 624417. HEK293 GLP-1R CRE-luciferase, luminescence, 24 h; GLP-1R form is constitutively active. hit rate 1.6% among 410,000. Potency, µM (highest dose often 38.3 µM), for the others: at the highest dose activity change, negative = inhibition, hits mostly inhibitors; note: potency is the fitted concentration of half-maximal effect; % is set by controls: 0 for no effect and ±100 for the full control effect; nearly all actives have a fitted effect of over 55% in size
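Using stably transfected HEK293 (constitutively active GLP-1R, cAMP-luciferase reporter), compounds were incubated 24 hr and luciferase measured by luminescence.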
HEK293 tox: cytotoxic in the GLP-1 receptor inverse agonist counter-screen | HEK293 cAMP-luciferase reporter cells, luminescence, 24 h | AID 624418 | hit rate 0.13% among 410,000 | Potency, µM (titrated, usually from 38.3 µM), for the others: top-dose activity change, negative = inhibition, most hits filed as inhibitors;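 note: loss of luciferase light is scored as toxicity; potency is the fitted concentration of half-maximal effect; % is set by controls: 0 for no effect and ±100 for the full control effect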
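Cells in DMEM/10% Nu serum/1% pen-strep, 1536-well format. Pre-incubated 12 h, dosed with 23 nL compound, incubated a further 24 h. Luciferase detection, 12 min at room temp, luminescence.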
IDH1 R132H inh: human IDH1 R132H inhibition. O75874. IDH1-R132H enzyme, NADPH consumption, diaphorase/resazurin fluorescence. Potency, µM (highest dose often 76.6 µM), inactives show at the highest dose activity change, negative = inhibition, hits mostly inhibitors. hit rate 0.093% among 390,000; note: potency is the fitted concentration of half-maximal effect; % is set by controls: 0 for no effect and ±100 for the full control effect; nearly all actives have a fitted effect of over 65% in size
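IDH1-R132H (0.5 ug/mL) preincubated 30 min with compound, then NADPH (0.016 mM) and alpha-KG (2 mM) added; 80 min at RT, pH 7.5. Remaining NADPH coupled via diaphorase/resazurin to fluorescence (540/590 nm); concentration-response curves normalized to no-enzyme control.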
PTHR1 agonist: activates the human parathyroid hormone receptor PTHR1. Q03431. HEK293 GP2 PTHR1 cells, GloSensor cAMP luminescence, 1 h. Potency, µM (series often up to 115 µM), inactives show top-dose activation, hits mostly activators. hit rate 0.075% among 410,000; note: potency is the fitted concentration of half-maximal effect; nearly all actives have a fitted effect of over 55% in size
Target sequence (Q03431 whole entry, looked up): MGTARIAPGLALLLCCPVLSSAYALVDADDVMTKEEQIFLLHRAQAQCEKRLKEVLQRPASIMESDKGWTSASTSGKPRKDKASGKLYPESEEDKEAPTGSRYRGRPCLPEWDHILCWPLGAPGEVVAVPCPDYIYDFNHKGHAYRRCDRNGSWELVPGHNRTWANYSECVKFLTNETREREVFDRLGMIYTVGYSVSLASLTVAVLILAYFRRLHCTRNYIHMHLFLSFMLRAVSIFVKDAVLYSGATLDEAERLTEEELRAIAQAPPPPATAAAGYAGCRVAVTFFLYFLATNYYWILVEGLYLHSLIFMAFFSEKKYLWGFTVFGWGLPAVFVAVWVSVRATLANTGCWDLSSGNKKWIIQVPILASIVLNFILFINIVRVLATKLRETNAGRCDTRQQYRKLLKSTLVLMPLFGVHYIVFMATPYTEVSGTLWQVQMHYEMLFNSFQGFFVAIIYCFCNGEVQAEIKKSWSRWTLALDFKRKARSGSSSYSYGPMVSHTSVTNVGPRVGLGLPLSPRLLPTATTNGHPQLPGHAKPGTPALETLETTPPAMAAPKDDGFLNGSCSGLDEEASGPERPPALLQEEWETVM
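HEK-293-derived GP2 cells expressing PTHR1 and a GloSensor cAMP reporter, 3,000/well, plated overnight, given luciferin plus IBMX (each 0.5 mM as added) for 1 h at 37 °C, then compound for 1 h at 37 °C. Luminescence was read after 15 min at room temperature.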
GLP1R ag: agonists of human GLP-1 receptor. HEK293 GLP-1R CRE-luciferase, luminescence, 4-6 h; cells express a hypersensitive GLP-1R form. Potency, µM (series often up to 45.6 µM), inactives show at the top dose activation, hits mostly activators. AID 624172. hit rate 0.007% among 380,000. P43220; note: potency is the fitted concentration of half-maximal effect; % of control where 0% means no effect
LDHA block: LDHA (human) enzyme inhibition; purified LDHA, NADH/diaphorase-resazurin fluorescence; stronger effect = lower value; activity change, % (values are at about 110 or 230 µM); P00338; hit rate 0.15% among 480,000; AID 1347041; in the data active = activity change below about -30%; inconclusive = mostly about -25% to -30%;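 note: plate controls were DMSO wells for no effect and wells without enzyme for full effect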
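Remaining NADH was detected by diaphorase (0.133 mg/mL) converting 37 µM resazurin to fluorescent resorufin, read at 0 and 20 minutes. The preceding 5-minute room-temperature reaction used 2 nM LDHA, 0.2 mM sodium pyruvate and 0.06 mM NADH at pH 7.4.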
Active calls of the source: *; i = inactive; ? = inconclusive; nt = not tested or not shown; ! = not active in a repeat; [ ] = remark or other dose. Rows were chosen to be rich in hits. Some 1.7% of all compounds tested hit in one or more screens of this group. Unless noted, calls come from the whole dose curve; as a rule, active = well fitted curve in the direction sought with a large enough effect; inconclusive = small, poorly fitted or top-dose-only effect, or another doubt; inactive = no such curve, though single readings can be large; an effect the other way counts as inactive or inconclusive.

SMILES	GLP-1R inv ag	HEK293 tox	IDH1 R132H inh	PTHR1 agonist	GLP1R ag	LDHA block
CC(=O)N=c1scc(-c2ccccc2)n1-c1cccc(O)c1	11.2µM*	1.7%	-9.7%	-13.0%	6.8%	-9.1
NC(=O)CSc1nnc(-c2ccccn2)n1Cc1ccco1	2.2%	5.2%	4.1%	i	-0.4%	1.8
O=C(OCc1ccccc1)c1ccc(NCc2cc(O)ccc2O)cc1	7.08µM*	5.01µM*	2.1%	-34.3%	-5.2%	24.1
O=C(O)c1ccccc1-c1ccccc1C(=O)NNc1ccccc1	2.24µM*	-7.7%	-1.2%	i	-3.3%	7.3
CC(C)OC(=O)/C(=C\c1cccc2ccccc12)NC(=O)c1ccccc1	10µM*	5.1%	4.5%	i	13.8%	4.2
COc1cc(SC)ccc1C(=O)Nc1ccc(Br)cn1	?	2.5%	14.3%	-32.7%	-6.3%	-1.4
S=C(NCCSCc1ccc(Cl)cc1Cl)Nc1ccccc1	3.55µM*	-8.0%	14.4%	i	-0.3%	-2.7
CCN(c1ccccc1)S(=O)(=O)c1ccc(OC)c(NC(=O)Cc2ccccc2OC)c1	10µM*	-12.3%	3.4%	-17.3%	3.8%	2.9
CCOC(=O)N1CCc2c(sc3c2c(=O)n(Cc2ccccc2)c(=O)n3Cc2cccc(C)c2)C1	10µM*!	2.6%	-17.4%	-14.2%	7.7%	-1.6
COCCN1CCN(C(=O)c2cc(COc3ccc(F)cc3F)on2)CC1	-12.8%	8.5%	7.9%	17.5%	1.0%	-56.4*
CN(C)S(=O)(=O)c1cccc(NC(=S)NC23CC4CC(CC(C4)C2)C3)c1	7.94µM*	-30.4%	-10.0%	-25.2%	18.9%	-7.5
CCCN(CCC)c1nc(-c2ccccn2)nc2ccccc12	3.55µM*	?	4.3%	-17.9%	18.3%	2.6
Cc1ccnc(NC(=O)/C=C/c2ccccc2Cl)c1	10µM*	5.5%	-7.2%	-26.9%	-0.3%	-12.9
Clc1ccc(CNC2CCCC2)c(Cl)c1	-18.5%	5.2%	-3.3%	i	-0.9%	2.0
Cc1c(NS(=O)(=O)c2ccc(Br)cc2)c(=O)n(-c2ccccc2)n1C	11.6%	3.7%	-4.6%	i	2.2%	0.3
OC(c1cccc(F)c1)c1ncc(-c2ccc(C(F)(F)F)cc2)[nH]1 (stereo unspecified)	?	-1.9%	nt	-64.9%	18.8%	-0.4
CCN(CC)CCOC(=O)c1ccc(NC(=O)CCCN2C(=O)S/C(=C/c3ccc(OC)cc3)C2=S)cc1	2.82µM*	?	1.0%	i	-3.0%	-0.1
COc1ccc(NC(=O)C(c2ccccc2)N(C)C(=O)/C=C\c2ccc3c(c2)OCO3)cc1 (stereo unspecified)	?	-2.8%	-10.5%	i	nt	4.0
Cc1ccc(-c2nc(CNC(=O)C(C)Oc3ccccc3F)cs2)cc1 (stereo unspecified)	nt	nt	nt	nt	nt	1.8
O=S(=O)(c1cccc(C(F)(F)F)c1)N1CCC(c2cc(-c3cccc4ccccc34)n[nH]2)CC1	8.91µM*	-2.5%	-9.8%	-7.0%	2.2%	-1.2
CCc1ccccc1NC(=O)/C(=C/c1ccco1)c1ccccc1	7.08µM*	-5.1%	10.1%	-6.1%[57.5 µM]	-3.5%	-2.0
CCN(CCCNC(=O)CN1N=C(c2ccc(C)cc2)CCC1=O)c1ccccc1	-23.5%	3.0%	2.9%	i	nt	6.1
CCOC(=O)c1c(NC(=O)/C=C/C(=O)O)sc(C)c1-c1ccc(Cl)cc1	5.01µM*	?	?	-85.9%	-5.4%	-4.8
CCN(Cc1cccc(F)c1)C(=O)COc1ccc2ccc(=O)oc2c1	nt	nt	nt	nt	nt	12.3
CC(=O)NCCc1sc(-c2cccc(F)c2)nc1C	nt	nt	nt	nt	nt	11.2
SMILES	GLP-1R inv ag	HEK293 tox	IDH1 R132H inh	PTHR1 agonist	GLP1R ag	LDHA block
Cc1ccc(NC(=O)COc2cccc(C)c2C)cc1S(=O)(=O)N1CCCCCC1	?	-13.2%	17.3%	-21.7%	14.8%	-4.6
CN(C)c1ccc(C(=O)NNC(=O)c2ccc(F)cc2)cc1	nt	nt	nt	nt	nt	7.0
COc1ccc(C(=O)N2c3cc4c(cc3C(C)=CC2(C)C)OCO4)cc1	7.94µM*	8.0%	1.9%	-13.4%	-15.8%	-2.3
COc1ccccc1N=Nc1ccc(O)c2ncccc12	?	1.26µM*	-4.9%	-25.1%	-9.9%	12.4
CN(C)c1ccc(/C=C/c2ccc3c4ccccc4ccc3[n+]2-c2ccccc2)cc1	?	7.94µM*	29.3µM*	-27.3%	0.3%	5.0
CCS(=O)(=O)N1CCC(NC(=O)c2ccccc2C(=O)c2ccc(Cl)cc2)CC1	nt	nt	nt	nt	nt	-31.3*
Cc1ccc(NC(=O)C2(c3ccc([N+](=O)[O-])cc3)CCCC2)cc1	10µM*	-25.0%	2.2%	-36.4%	-2.2%	-1.4
CC(C)(C)SCCNS(=O)(=O)c1ccc(F)cc1	-8.2%	5.0%	4.1%	-12.6%[57.5 µM]	-3.3%	3.6
Cc1ccc(C(=O)NC2(C(F)(F)F)NC(=O)N(c3ccc(Cl)cc3)C2=O)cc1 (stereo unspecified)	5.62µM*	-10.0%	5.2%	-8.4%	-3.9%	0.1
CN(C)CCCN(C(=O)c1ccco1)c1nc2ccc(Cl)cc2s1	?	?	1.3%	i	6.7%	-7.3
Cc1ccc(S(=O)(=O)NC(C)(C)CN2CCC(Cc3ccccc3)CC2)cc1	2.51µM*	-29.5%	0.0%	-26.7%	2.6%	-6.9
O=S(=O)(c1cccs1)N1CN(Cc2cccs2)c2nc3ccccc3nc21	10µM*	-1.9%	15.0%	i	5.7%	-1.2
Cc1nc2cc(F)cc(C(=O)NCC3CCC3)c2nc1C	nt	nt	nt	nt	nt	11.4
CC(C)(C)S(=O)N1Cc2cc(C(=O)O)nc(-c3cccc(-c4cc5ccccc5o4)c3)c2[C@H]1CCO (stereo partly specified)	3.3%	-0.9%	nt	-24.4%	4.8%	-32.5*
CCOC(=O)c1ccc(-c2c(-c3ccccc3OC)sc3ccc(OC)cc23)cc1F	11.2µM*	17.0%	-13.3%	0.6%	-2.1%	1.6
CC(C)C(NCC(=O)Nc1ccccc1C(=O)NC1CC1)c1ccccc1 (stereo unspecified)	10µM*	-19.5%	-6.1%	i	8.7%	-5.8
CC(NC(=O)Cn1cnc(C#N)n1)c1ccc(-c2ccccc2)cc1 (stereo unspecified)	nt	nt	nt	nt	nt	3.5
Cc1ccc(NC(=S)NC(NC(=O)c2ccco2)C(Cl)(Cl)Cl)cc1 (stereo unspecified)	?	-35.0%	4.0%	-31.0%	-10.0%	-10.7
